Test results as given in PubChem BioAssay AID1625 (Sanford-Burnham Center for Chemical Genomics, 2009).
Hit rate of the full screen: of about 190,000 compounds, about 570 (0.3%) were called active. The sample holds actives, similar compounds and a random draw of the others, so the mix is not that of the screen.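 How the source made its calls: active means z-score above 3 at 5 µM with at least 500 cells counted in the well; inconclusive means wells under 500 cells, flagged as cytotoxic or low count; inactive means the rest.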

Assay: insulin promoter activators in MIN6 cells, imaging, high-content screening, mouse beta cells (AID 1625);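 on cell count: total cells summed across four imaged fields per well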
Conditions: MIN6 insulin promoter-GFP reporter, at 5 µM; cell count: measured here: cytotoxicity, nuclei count; z-score: stronger effect = higher value

| SMILES | cell count | z-score |
| --- | --- | --- |
| N#C/C(=C/c1ccc(-c2ccccc2[N+](=O)[O-])o1)C(=O)NCCN1CCCCC1 | 1040 cells | 0.44 (inactive) |
| CNC(=S)NNC(=O)c1oc2nc(-c3ccccc3)cc(-c3ccco3)c2c1N | 871 cells | 3.41 (active) |
| O=C(Cn1c(N2CCN(C/C=C/c3ccccc3)CC2)nc2ccccc21)c1ccccc1 | 1150 cells | -0.35 (inactive) |
| CCOc1cccc(SCc2noc(C(=O)NC(C)C)c2C(=O)O)c1 | 1590 cells | -0.64 (inactive) |
| COc1ccc(OC)c(CNC(=O)c2cc(=O)[nH]c3ccc(S(=O)(=O)N4CCCC4)cc23)c1 | 1540 cells | -0.29 (inactive) |
| NS(=O)(=O)c1ccc(NC(=O)COC(=O)c2cc3ccccc3oc2=O)cc1 | 1430 cells | 0.45 (inactive) |
| C=CCNC(=S)N1CCN(CCN=Cc2c(C)[nH]n(-c3ccc([N+](=O)[O-])cc3)c2=O)CC1 | 1470 cells | 1.08 (inactive) |
| CCCCSc1nnc2c(n1)OC=Nc1ccccc1-2 | 1140 cells | -0.42 (inactive) |
| C/C(=N\Nc1cccc(C(=O)O)c1)c1ccc2c(c1)Nc1ccccc1S2 | 1020 cells | -0.12 (inactive) |
| C=CCC(Nc1ccccc1)c1cccc(OC)c1OC (stereo not given) | 1080 cells | -0.62 (inactive) |
| COc1ccc(NC(=O)CCN2C(=O)/C(=C/c3ccc4c(c3)OCO4)SC2=S)cc1 | 965 cells | -0.34 (inactive) |
| N#CCCCn1c(O)c(N=NC(=O)C(O)c2ccccc2)c2ccccc21 (stereo not given) | 1150 cells | 0.15 (inactive) |
| CC1(C)CC(=O)C(C=NCCC2=CCCCC2)=C(O)C1 | 1030 cells | 0.42 (inactive) |
| Nc1nnc(SCn2nnc3ccccc3c2=O)s1 | 1620 cells | 0.07 (inactive) |
| Cc1cc(C)c(NC(=O)CN2C(=O)NC(Cc3ccccc3)C2=O)c(C)c1 (stereo not given) | 1480 cells | 0.2 (inactive) |
| COc1c(C=O)c(CCN(C)C(=O)c2ccc(F)cc2)cc2c1OCO2 | 1010 cells | 0.62 (inactive) |
| Cc1cccc(-n2c(C)cc(/C=N/NC(N)=S)c2C)c1 | 1370 cells | 0.39 (inactive) |
| Cn1nc(C(C)(C)C)c([N+](=O)[O-])c1C(N)=O | 1080 cells | -0.1 (inactive) |
| O=C(Nc1ccccc1)O/N=C1/CCCc2occc21 | 985 cells | -0.24 (inactive) |
| NNC(=O)c1oc2nc(-c3ccccc3)cc(-c3ccco3)c2c1N | 1010 cells | 1.58 (inactive) |
| CCOC(=O)C1CCN(C(=O)Nc2ccc(C)c(Cl)c2)CC1 | 1020 cells | -0.22 (inactive) |
| CC1=NNC(=O)C1CC(=O)N/N=C/c1ccncc1 (stereo not given) | 1010 cells | 1.19 (inactive) |

| SMILES | cell count | z-score |
| --- | --- | --- |
| CCOCCCN(C(=O)Cn1nnc(-c2ccc(OC)c(OC)c2)n1)C(CC)C(=O)NC1CCCC1 (stereo not given) | 1200 cells | 1.26 (inactive) |
| O=C(O)C(c1ccccc1)C1(O)CCCCC1 (stereo not given) | 1390 cells | 0.43 (inactive) |
| Nc1nc(O)c(CC(=O)O)s1 | 1490 cells | -0.64 (inactive) |
| COc1ccc(-c2nnn(CC(=O)N(CCO)C(C(=O)NC3CCCC3)c3ccc(F)cc3)n2)cc1 (stereo not given) | 941 cells | 3.28 (active) |
| COc1ccc(OC)c(S(=O)(=O)NCCC(C)C)c1 | 1220 cells | -0.95 (inactive) |
| Cc1ccc(C(=O)N/C(=C\c2ccco2)C(=O)N2CCSCC2)cc1C | 1360 cells | -0.32 (inactive) |
| Cc1cc2nc(C(F)(F)F)cc(-c3cccs3)n2n1 | 1200 cells | -0.13 (inactive) |
| CN1CCNC(=O)C1CC(=O)NCCC1=CCCCC1 (stereo not given) | 1390 cells | 3.77 (active) |
| O=C(Nc1ccc(Cl)cc1)/C(=C1\CCCN1)[N+](=O)[O-] | 1400 cells | 0.56 (inactive) |
| CC(=O)c1ccc(-c2ccc(Cn3c(C)nc4cc(N)c(C)nc43)cc2)cc1 | 1520 cells | 0.28 (inactive) |
| Cc1ccc(SC(C)C(=O)NCc2ccc(F)cc2)cc1 (stereo not given) | 1600 cells | 0.03 (inactive) |
| CCOc1cccc(/C=C/c2ccc3ccccc3n2)c1OC(C)=O | 1230 cells | -0.46 (inactive) |
| O=C(CNC(=O)c1ccco1)OCC(=O)c1ccccc1 | 1220 cells | 4.35 (active) |
| CCCCN(CCCC)CC(O)Cn1c2ccccc2c(=O)c2ccccc21 (stereo not given) | 1110 cells | -0.27 (inactive) |
| CCOc1ccc(NS(=O)(=O)c2cc(C)c(C)cc2C)cc1 | 1460 cells | 0.61 (inactive) |
| O=C1CN(C(=O)COC(=O)c2cnc(Cl)c(Cl)c2)c2ccccc2N1 | 1340 cells | 0.22 (inactive) |
| CC(=O)Nc1ccc(CC#N)cc1 | 1210 cells | -0.63 (inactive) |
| CCc1nnc(NC(=O)Cc2cccs2)s1 | 1560 cells | 0.7 (inactive) |
| C1=C(N2CCOCC2)/C(=C/c2nc3ccccc3[nH]2)CC1 | 905 cells | 3.43 (active) |
| Cc1ccccc1Cn1c2ccccc2c2cnn(CC(=O)NCc3ccco3)c(=O)c21 | 1130 cells | -0.15 (inactive) |
| CCOc1ccc(-n2cnc3c(=O)[nH]c(N)nc32)cc1 | 1510 cells | -0.16 (inactive) |
| Cc1nn(-c2ccccc2)c(Cl)c1C(=O)Nc1ccccc1 | 1480 cells | -0.05 (inactive) |

| SMILES | cell count | z-score |
| --- | --- | --- |
| CCCN(c1ccc(C)cc1)c1nc(=O)c2cccnc2s1 | 1150 cells | 0.79 (inactive) |
| S=C(NCCc1ccccc1)N1CCn2cccc2C1c1ccncc1 (stereo not given) | 1320 cells | 0.43 (inactive) |
| CC(=O)N(OCc1ccc(OC(C)C)c(Cl)c1)C(C)=O | 1050 cells | -0.14 (inactive) |
| CC(C)CN(CC(C)C)CC(O)CN(c1ccccc1)S(=O)(=O)c1ccccc1[N+](=O)[O-] (stereo not given) | 1100 cells | -1.15 (inactive) |
| Fc1ccc(/C=N/Nc2nc(-c3cccnc3)nc3ccccc23)cc1 | 1030 cells | -0.09 (inactive) |
| COc1ccccc1Nc1nc(N)nc(CSC(=S)N2CCOCC2)n1 | 1080 cells | -0.34 (inactive) |
| CC1CCN(c2ccc([N+](=O)[O-])cc2C(N)=O)CC1 | 1470 cells | 0.15 (inactive) |
| Cn1ccc(NC(=O)Nc2ccc(Cl)cc2)n1 | 1320 cells | 0.16 (inactive) |
| CCOc1cc2c(cc1OCC)C(C(=O)O)C(c1ccc(OC)c(O)c1)N(C)C2=O (stereo not given) | 1550 cells | 0.1 (inactive) |
| O=C(CCn1nnc2ccccc2c1=O)N[C@@H](Cc1c[nH]c2ccccc12)C(=O)O | 1030 cells | 0.15 (inactive) |
| CC12CN(NC(=O)c3ccc(Cl)cc3)C3(C#N)CC1CCC23C (stereo not given) | 1610 cells | -0.1 (inactive) |
| Cc1oc(C(N)=O)cc1COc1ccc(C(N)=O)cc1 | 1120 cells | -0.28 (inactive) |
| COc1ccc(OC)c(-c2csc(NC(=O)C3=NNC(=O)CC3)n2)c1 | 1110 cells | 1.47 (inactive) |
| CS(=O)(=O)c1ccc2nnn(OCC(=O)Nc3cccc(C#N)c3)c2c1 | 1340 cells | -0.14 (inactive) |
| Cc1cccc2cc3c(N)c(C(=O)N4CCCc5ccccc54)sc3nc12 | 725 cells | 6.25 (active) |
| CCc1nnc(NC(=O)CCC(=O)NCc2ccccc2OC)s1 | 1600 cells | 4.05 (active) |
| CCn1c(Cc2cccs2)nnc1SCC(=O)c1ccc(C)cc1 | 827 cells | -1.87 (inactive) |
| Cc1ccc(C(=O)NC(=S)Nc2ccc(N3CCOCC3)cc2)cc1 | 1440 cells | -0.06 (inactive) |
| CCCCCOC(=O)C1=C(C)Nc2nnnn2C1c1ccc(OC)c(OC)c1OC (stereo not given) | 1410 cells | 3.26 (active) |
| COc1ccc(-c2[nH]ncc2CN(Cc2nccn2C)C(C)C)cc1F | 1490 cells | -1.07 (inactive) |
| CN(C)/C=C1/Nc2ccccc2C1=O | 636 cells | 4.71 (active) |
| CC(C)CNC(=O)C(=O)NCc1ccccc1 | 1620 cells | -0.28 (inactive) |

| SMILES | cell count | z-score |
| --- | --- | --- |
| O=S(=O)(NCCc1csc(-c2ccccc2)n1)c1cccnc1 | 1020 cells | 0.1 (inactive) |
| Cc1ccc(Oc2nc(-c3ccccn3)nc3ccccc23)cc1 | 1010 cells | -0.89 (inactive) |
| Cc1ccnc(NC(=O)CCCOc2ccccc2)c1 | 1410 cells | -0.12 (inactive) |
| Cc1cc2nc3c(=O)n(Cc4ccccc4)c(=O)[nH]c3nc2cc1N | 1490 cells | 12.1 (active) |
| Clc1ccc2nc(-c3ccccc3)nc(C(Cl)Cl)c2c1 | 892 cells | -0.12 (inactive) |
| CC1=C(C(N)=O)C(c2sccc2C)n2nnnc2N1 (stereo not given) | 787 cells | 1.11 (inactive) |
| CSc1ccc(CN2C(=O)NC3(CCCCCC3)C2=O)cc1 | 1210 cells | -0.36 (inactive) |
| Cc1cccc(N(C)C(=O)c2cc3c(=O)[nH]c4ccc(C)cc4c3s2)c1 | 642 cells | -0.64 (inactive) |
| CCOc1ccc(C2C(C(=O)O)c3ccccc3C(=O)N2CCN2CCOCC2)cc1 (stereo not given) | 1350 cells | 4.94 (active) |
| COc1ccc(N2C(=O)C(Cc3ccccc3)NC2=S)cc1 (stereo not given) | 1180 cells | 0.5 (inactive) |
| Cc1ccc(-n2[nH]c(C)c(/C=N/NC(=O)c3cccc([N+](=O)[O-])c3)c2=O)cc1C | 1370 cells | 0.35 (inactive) |
| O=C1CC(c2ccccc2)CC(O)=C1C=NCCN1CCOCC1 (stereo not given) | 1300 cells | -0.21 (inactive) |
| CN1CCN(C(=O)/C(=C\c2cccs2)NC(=O)c2cccs2)CC1 | 1240 cells | 6.06 (active) |
| CCn1c2ccccc2c2cc(NC(=O)Nc3ccc([N+](=O)[O-])cc3C)ccc21 | 1070 cells | -0.69 (inactive) |
| CN(CCCNC(=O)CN1C(=O)CC(C)(C)S(=O)(=O)c2ccccc21)C1CCCCC1 | 1010 cells | 3.03 (active) |
| Cc1nn(-c2ccccc2)c(C)c1NC(=O)COc1ccc(Cl)cc1Cl | 1470 cells | 1.23 (inactive) |
| CCOc1ccc(NC(=S)N2CCCCCC2)cc1 | 1240 cells | -0.11 (inactive) |
| O=C(CCCN1C(=O)/C(=C\c2ccccc2)SC1=S)Nc1ccccc1O | 1110 cells | -1.05 (inactive) |
| CCCN(CCC)CC(O)COc1ccccc1C(=O)Nc1ccccc1 (stereo not given) | 1020 cells | -0.54 (inactive) |
